Bioassay records as filed in PubChem BioAssay.
Sampled rows, rich in hits. Any-hit rate of the full collection: about 1.7%.
HEK293 tox – cytotoxic in the GLP-1 receptor inverse agonist counter-screen; Potency, µM (titrated, usually from 38.3 µM), most hits filed as inhibitors; AID 624418; HEK293 cAMP-luciferase reporter cells, luminescence, 24 h; 410,000 compounds, 0.13% hits;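 note: loss of luciferase light is scored as toxicity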
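Here, cytotoxicity is scored as loss of luminescence. The MLSMR collection was tested on cells seeded in medium containing 10% Nu serum, with a 24 hr compound exposure preceded by 12 hours of culture.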
PTHR1 agonist – agonists of human PTHR1 parathyroid hormone receptor. Q03431. HEK293 GP2 PTHR1 cells, GloSensor cAMP luminescence, 1 h. Potency, µM (series often up to 115 µM), usual class: activators. 410,000 compounds, 0.075% hits. AID 743266; note: nearly all actives have a fitted effect of over 55% in size
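HEK-293-derived GP2 cells expressing PTHR1 and a GloSensor cAMP reporter, 3,000/well, plated overnight, given luciferin plus IBMX (each 0.5 mM as added) for 1 h at 37 °C, then compound for 1 h at 37 °C. Luminescence was read after 15 min at room temperature.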
GLP-1R agonist – activates the human GLP-1 receptor; P43220; HEK293 GLP-1R CRE-luciferase, luminescence, 4-6 h; cells express a hypersensitive GLP-1R form; Potency, µM (titrated, usually from 45.6 µM), actives largely listed as activators; 380,000 compounds, 0.007% hits
Target sequence (P43220 whole entry, looked up): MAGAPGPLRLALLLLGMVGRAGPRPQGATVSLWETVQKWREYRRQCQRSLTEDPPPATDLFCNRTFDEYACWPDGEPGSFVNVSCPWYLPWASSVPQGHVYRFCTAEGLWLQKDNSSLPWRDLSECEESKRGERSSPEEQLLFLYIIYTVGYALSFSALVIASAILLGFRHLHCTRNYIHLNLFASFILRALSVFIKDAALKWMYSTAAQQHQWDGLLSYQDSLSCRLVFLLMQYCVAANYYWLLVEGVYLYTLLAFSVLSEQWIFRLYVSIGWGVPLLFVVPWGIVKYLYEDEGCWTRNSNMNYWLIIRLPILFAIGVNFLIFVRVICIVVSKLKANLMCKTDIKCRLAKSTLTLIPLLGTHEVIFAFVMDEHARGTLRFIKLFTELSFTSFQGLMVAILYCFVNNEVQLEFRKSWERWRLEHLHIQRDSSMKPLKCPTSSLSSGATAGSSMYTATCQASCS
LDHA inh – inhibitors of human lactate dehydrogenase A; purified LDHA, NADH/diaphorase-resazurin fluorescence; hits give low values; activity change, % (values are at about 110 or 230 µM); 480,000 compounds, 0.15% hits; in the data active = activity change below about -30%; inconclusive = mostly about -25% to -30%
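Remaining NADH was detected by diaphorase (0.133 mg/mL) converting 37 µM resazurin to fluorescent resorufin, read at 0 and 20 minutes. The preceding 5-minute room-temperature reaction used 2 nM LDHA, 0.2 mM sodium pyruvate and 0.06 mM NADH at pH 7.4.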
IDH1 R132H inh – human IDH1 R132H inhibition; O75874; IDH1-R132H enzyme, NADPH consumption, diaphorase/resazurin fluorescence; Potency, µM (series often up to 76.6 µM), most hits filed as inhibitors; 390,000 compounds, 0.093% hits; note: nearly all actives have a fitted effect of over 65% in size
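IDH1-R132H (0.5 ug/mL) preincubated 30 min with compound, then NADPH (0.016 mM) and alpha-KG (2 mM) added; 80 min at RT, pH 7.5. Remaining NADPH coupled via diaphorase/resazurin to fluorescence (540/590 nm); concentration-response curves normalized to no-enzyme control.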
GLP1R inv ag – GLP-1 receptor (human) inverse agonism; P43220; HEK293 GLP-1R CRE-luciferase, luminescence, 24 h; GLP-1R form is constitutively active; Potency, µM (titrated, usually from 38.3 µM), hits mostly inhibitors; 410,000 compounds, 1.6% hits; AID 624417; note: nearly all actives have a fitted effect of over 55% in size
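Seeding at 200 cells/uL, 12 h culture, 24 hr compound treatment, then luciferase reagent and a luminescence read; cells are HEK293 stably expressing a constitutively active GLP-1R plus cAMP-responsive luciferase.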
Hits are given with their value; . = inactive; ? = inconclusive; / = no result shown; ! = repeats disagree. Unless noted, calls come from the whole dose curve; as a rule, active = well fitted curve in the direction sought with a large enough effect; inconclusive = small, poorly fitted or top-dose-only effect, or another doubt; inactive = no such curve, though single readings can be large; an effect the other way counts as inactive or inconclusive.

SMILES	HEK293 tox	PTHR1 agonist	GLP-1R agonist	LDHA inh	IDH1 R132H inh	GLP1R inv ag
COc1ccc(C2c3sc(=O)[nH]c3SC3C4CCC(C4)C23)cc1 (stereo unspecified)	.	.	.	.	.	.
C[C@H](CO)N1C[C@H](C)[C@@H](CN(C)Cc2ccc3c(c2)OCO3)Oc2c(NC(=O)C3CCCCC3)cccc2C1=O	.	.	.	.	?	?
O=[N+]([O-])c1ccc(O)c(/C=N/NC(=S)Nc2ccc(Cl)cc2Cl)c1	.	.	.	.	.	2µM
CCc1ccc(-c2nc(CS(=O)CC(=O)NCCN3CCCCCC3)c(C)o2)cc1 (stereo unspecified)	.	.	.	.	.	11µM
COc1ccc2[nH]c(=O)c(-c3noc(-c4cccs4)n3)cc2c1	/	/	/	-38	/	/
C[C@H](CO)N1C[C@H](C)[C@@H](CN(C)S(=O)(=O)c2ccc3ccccc3c2)OCc2cn(nn2)CCCC1=O	.	.	.	.	.	.
COc1ccc(C(=O)N2CCN(c3nc(C4CC4)nc4sc(C)c(C)c34)CC2)cc1	.	.	.	.	.	?
CCN(CC)CCNC1=NCCn2c1cc1cc(OC)ccc12	.	.	.	.	.	2.8µM
Cc1ccc2oc(=O)cc(CN3CCN(c4ccc(F)cc4)CC3)c2c1	/	/	/	.	/	/
O=C(N/N=C/c1ccc(Cl)cc1Cl)c1cccs1	/	/	/	.	/	/
CC(CNC(=O)c1ccc2nc(Cc3ccccc3)oc2c1)c1ccccc1 (stereo unspecified)	.	.	/	.	.	11µM
CC(C)(C)n1nnnc1C(c1cccs1)N1CCCc2ccccc21 (stereo unspecified)	.	.	.	.	.	11.2µM
Cc1cccnc1CN1CCN(Cc2nc(C(c3ccccc3)c3ccccc3)no2)CC1	.	.	.	.	.	5µM
CCCCCn1c(C)c2c(OCC)cccc(=O)c2c1C	.	.	.	.	.	10µM
O=C(COC(=O)CCCc1nc2ccccc2s1)NCc1ccccc1Cl	/	/	/	.	/	/
COc1cccc(-c2nn(-c3ccccc3)cc2C(=O)NCC(C)(C)N2CCOCC2)c1	/	/	/	-31	/	/
O=C1/C(=C\c2ccc(O)c(O)c2)SC(=S)N1Cc1ccccc1	10µM	.	.	.	?	?
CCOC(=O)N1CCN(C(=O)CN(c2ccccc2Cl)S(C)(=O)=O)CC1	/	/	/	.	/	/
Cc1ccc(Cn2ncc3c(N4CCN(c5ccccc5C)CC4)ncnc32)cc1	.	.	.	.	.	3.5µM
COc1ccc(N2CCN(c3ncnc4scc(-c5ccc(C)cc5)c34)CC2)cc1	.	.	.	.	.	2µM
CCOC(=O)c1c(C)oc2c1c(C=NCc1ccccn1)c(O)c1ccccc12	?	.	.	.	.	22µM
Cc1c(N(C)C)nc2ccccc2c1N	.	.	.	.	.	.
Cc1cc(=O)oc2cc(OS(=O)(=O)c3cccc(Cl)c3)ccc12	/	/	/	.	/	/
Cc1ccc(C)c2[nH]c(C(=O)O)cc12	/	/	/	.	/	/
Cc1nc(C(=O)NNC(=O)c2c(-c3c(Cl)cccc3Cl)noc2C)cs1	8.91µM	.	.	.	.	5.62µM
SMILES	HEK293 tox	PTHR1 agonist	GLP-1R agonist	LDHA inh	IDH1 R132H inh	GLP1R inv ag
COc1ccccc1C(=O)Nc1cnc2sc3c(n2c1=O)CCCC3	/	/	/	.	/	/
COc1ccc(/C=N/NC(=O)c2cccnc2)cc1CN1CCCc2ccccc21	.	.	.	.	.	10µM
O=c1c2ccccc2sn1-c1ccc(F)cc1	.	.	.	-31.0	.	.
O=C(Cc1cccc(F)c1)NCCc1nc2c(s1)CCCC2	/	/	/	.	/	/
CCC1CCCCN1C(=O)CCc1ccsc1 (stereo unspecified)	/	/	/	.	/	/
O=C(Cc1cccc(C(F)(F)F)c1)NCC1(N2CCCCC2)CCCCC1	/	/	/	.	/	/
Cc1ccc(CSc2cn(CC(=O)N3CCCCC3)c3ccccc23)cc1	.	.	/	.	.	10µM
COc1ccc(/C=C(/C#N)c2nc3ccccc3[nH]2)cc1Cl	/	/	/	.	/	/
Cc1ccc(NC(=O)C2CCN(S(=O)(=O)c3cccs3)CC2)cc1C	.	.	.	.	.	8.91µM
CCCOC(c1ccccc1)(c1ccc(C(F)(F)F)cc1)C(Oc1nc(C)cc(C)n1)C(=O)O (stereo unspecified)	.	.	.	.	.	?
Nc1nc(N)c2c(ccc3c2ccn3Cc2cccc([N+](=O)[O-])c2)n1	?	.	.	.	/	0.501µM
NS(=O)(=O)c1ccc(NC(=O)c2ccc([N+](=O)[O-])cc2[N+](=O)[O-])cc1	/	/	/	.	/	/
Cc1ccc(S(=O)(=O)N2[C@@H](c3ccc(C(C)C)cc3)C(C(=O)O)=C[C@H]2C(C)(C)C)cc1	.	.	.	.	.	10µM
CC(C)C(=O)NC(c1cccs1)c1cc([N+](=O)[O-])c2cccnc2c1O (stereo unspecified)	.	.	.	.	?	.
NCCCC[C@H]1NC(=O)[C@H](CCC(=O)O)NC(=O)c2cc([N+](=O)[O-])cc(I)c2OCC[C@@H](C(N)=O)NC1=O	.	.	.	-40	.	.
O=C(NCc1ccccc1)C(c1ccccc1)N(Cc1ccc2c(c1)OCO2)C(=O)Cc1cccs1 (stereo unspecified)	.	.	.	.	.	7.9µM
CCCCOc1ccccc1C(=O)N1CCC(c2nc3ccccc3o2)CC1	/	/	/	.	/	/
COc1ccc2[nH]c3c(N4CC(C)OC(C)C4)ncnc3c2c1 (stereo unspecified)	.	.	.	.	.	.
COc1cc(/C=N/NC(=O)Cc2csc(C)n2)ccc1OCC(C)C	.	.	.	.	.	.
CC1C(=O)C(C)C(c2cc(Cl)ccc2O)NC1c1cc(Cl)ccc1O (stereo unspecified)	?	.	.	.	.	5.6µM
COc1cccc(-c2ccc(-c3noc(-c4cccs4)n3)c(OC)n2)c1	.	.	.	-38	.	.
CCC1CN(C(=O)NCc2cccc(OC)c2)c2ccccc2O1 (stereo unspecified)	.	.	.	.	.	?
CN1C(=S)SC(C)(C)C1N(O)C(=O)Nc1ccc(Cl)cc1 (stereo unspecified)	.	.	.	.	.	?
CC(=O)C1=C(c2ccccc2)N(C(C)=O)n2c(nnc2C2CCCCC2)S1	.	.	/	.	?	13µM
COc1cccc(NC(=O)CN2C(=O)C(c3ccc(C)cc3)=NC23CCCCCC3)c1	.	.	.	.	.	?
C=CCc1cccc(/C=N/NC(=O)CNc2cccc3ccccc23)c1O	?	.	.	.	.	?
CCCCN(Cc1ccccc1)c1ccc(NS(=O)(=O)c2ccc(F)cc2)cc1C(=O)O	/	/	/	.	/	/
O=C1C=C(c2ccc(OC(F)(F)F)cc2)C[C@@H](c2ccc(Cl)cc2)C1	?	.	.	.	.	10µM
CN1CCN(C(C(=O)O)c2c[nH]c3cc(Br)ccc23)CC1 (stereo unspecified)	/	/	/	.	/	/
